Drawing on PubChem BioAssay AID463173 (ICCB-Longwood Screening Facility, Harvard Medical School, 2010), this text covers survival for 58 compounds.

The whole screen tested about 52,000 compounds, of which about 4,300 (8.3%) were called active. Rule as the data show it: active = survival mostly below about 52% (no sharp cut-off); inactive = mostly above about 56%. This excerpt belongs to a sample that is enriched for actives.

The test system of this assay is DeltatarO mutant. As to the kind of experiment: S. aureus survival, RN4220 and DeltatarO strains – OD600, teichoic acid synthesis inhibitors, primary screen (AID 463173). The note with it: S. aureus RN4220 wild type/DeltatarO growth, OD600, 18 h, active compounds read low, screened at 18.75 µg/mL (by protocol).
For `O=S(=O)(c1ccc(-c2csc(=Nc3ccc(OC(F)(F)Cl)cc3)n2CCCO)cc1)N1CCCC1`, the survival is 159% (inactive). As to `Cc1oc2ccc(O)c(CN(C)Cc3ccccc3)c2c1C(=O)Nc1cccc(Cl)c1C`, the survival was 11% (active). Then `CCc1ccc(-n2c(=O)c3c4c(sc3n(CC(=O)c3ccc(F)cc3)c2=O)CCC4)cc1`, with 81% (inactive).

With `COc1ccc(OC)c(C2C(C(=O)N3CCCCC3)=C(C)Nc3nc4ccccc4n32)c1` (stereo not drawn), the survival is 63% (inactive). Then `CCOC(=O)c1sc(N2N=C(C)CC2=O)nc1C`, with 76% (inactive); and `COc1cc(C)ccc1OCCSc1nc2ccc(NC(=O)c3ccco3)cc2s1`, with 62% (inactive); and `O=C(CSc1nnc(COc2ccc(F)cc2)o1)N1c2ccccc2CCc2ccccc21`, with 65% (inactive). The figure for `CCc1cc(=O)[nH]c(SCc2nc(-c3ccccc3C)no2)n1` is 84% (inactive); for `Cc1ccc(S(=O)(=O)c2nc(-c3cccc(Cl)c3)oc2NCc2ccccc2)cc1` it is 168% (inactive). `O=C(COc1ccc(F)cc1)Nc1ccc2nc(SCCOc3ccccc3)sc2c1`: the survival is 87% (inactive). With `CCN(C1CCCCC1)S(=O)(=O)c1ccc(S(=O)(=O)NC2CC2)cc1`, the survival was 90% (inactive).

In the case of `COc1ccc(N(CC(=O)Nc2cccc(C(C)=O)c2)S(=O)(=O)c2ccccc2)c(OC)c1`, the survival is 48% (active). With `CCOc1ccc(NC(=O)N(Cc2cn(CC)c3ccccc23)C2CCCCCC2)cc1`, the survival was -12% (active). Take `Cn1c(=O)[nH]c2cc(-c3noc(-c4cccc(Cl)c4)n3)ccc21`: the survival was 87% (inactive).

As for `CCN(CC)Cc1c(NC(=O)c2ccc(OC)cc2)sc2c1CCCC2`, the survival is 71% (inactive). Consider `O=C(Nc1ccc(O)cc1)c1cccc(S(=O)(=O)N2CCOCC2)c1`, for which the survival was 77% (inactive). Regarding `CCC(CC)C(=O)Nc1ccc(-c2cn3cccnc3n2)cc1`, the survival was 91% (inactive).

For the compound `Cc1cc(Oc2c(C(F)(F)F)oc3c(CN4CCC(C)CC4)c(O)ccc3c2=O)cc(C)c1Cl`, the survival was 70% (inactive). With `CCOC(=O)c1c(NC(=O)COc2cccc(C(F)(F)F)c2)sc2c1CCCCC2`, the survival was 60% (active).

For the compound `O=C(NCc1ccc(F)cc1)c1ccc2c(c1)N(Cc1ccc(F)cc1Cl)C(=O)CS2`, the survival is 57% (inactive). As to `CCCS(=O)(=O)N1CC(=O)N(c2ccc(C)cc2C)C(C)(C(=O)NC2CCCCCC2)C1` (stereo not drawn), the survival was 67% (inactive). For `Cc1ccc(CSc2ncc(Cl)c(C(=O)Nc3nc4ccc(C)cc4s3)n2)cc1`, the survival is 53% (inactive). As for `COc1ccc(C(=O)N/N=C2/SCC(=O)N2C)c(OC)c1`, the survival is 69% (inactive). Consider `COc1cc2nc(SCc3cccc(Cl)c3)n3nc(CCn4nc(C)cc4C)nc3c2cc1OC`, for which the survival is 79% (inactive). Then `CC1=Nc2cc(C(=O)N3CCCCC3)ccc2Sc2ccc(C)cc21`, with 48% (inactive); and `CCOC(=O)c1ccc(NC(=O)CCCc2nc(-c3cc(OC)c(OC)c(OC)c3)no2)cc1`, with 44% (active); and `Cc1cccc(CN2C(=O)c3ccccc3S(=O)(=O)c3ccc(C(=O)NC4CCCCC4)cc32)c1`, with 79% (inactive). The figure for `Cc1n[nH]c(=S)n1CC(=O)n1c2c(c3ccccc31)CCCC2` is 91% (inactive). The figure for `COc1ccc(C(=O)Nc2nnc(S(=O)(=O)N3CCCc4ccccc43)s2)cc1` is 49% (inactive); for `Nc1ccc(CN2C(=O)c3ccccc3C2=O)cc1` it is 91% (inactive). `COc1ccc(Br)cc1CNC(=O)c1cc2c(=O)n(C)c3ccccc3c2s1`: the survival is 94% (inactive). In the case of `Cc1nc2cc(C(=O)NCCC3=CCCCC3)ccc2n1-c1ccc(Br)cc1`, the survival was 60% (inactive).

On to `CN1CC(=O)Nc2cc(C(=O)O)ccc21`, for which the survival was 87% (inactive). The figure for `Cc1ccc(Cn2c(C)c3cnn(CC(=O)N4CCN(c5ccc(F)cc5)CC4)c(=O)c3c2C)cc1` is 71% (inactive); for `O=C(COc1ccc2oc3c(c2c1)CCCC3)Nc1cccc(Br)c1` it is 27% (active); for `Cc1ccc(S(=O)(=O)Nc2cc3c(cc2N2CCOCC2)n(C)c(=O)n3C)cc1` it is 90% (inactive). The figure for `COc1cc([N+](=O)[O-])ccc1NC(=O)N1CCC2(CC1)Nc1cc(F)ccc1-n1cccc12` is 46% (active); for `CC(C)NC(=O)c1nn(C)c2c1CS(=O)(=O)c1ccccc1-2` it is 51% (active); for `O=C(CC1(O)C(=O)N(CCc2ccccc2)c2ccc(Br)cc21)c1ccc(F)cc1` (stereo not drawn) it is 55% (inactive).

On to `CC(C)NC(=O)CSc1nnc(Cc2ccccc2)n1Cc1ccco1`, for which the survival was 40% (active). Consider `O=C(Cn1nc(-c2ccccc2)c2cnc3ccc(F)cc3c21)NC1CCCC1`, for which the survival was 102% (inactive). Turning to `COc1ccc(C2CC(=O)c3c([nH]c(C(=O)OC4CCCCCC4)c3C)C2)cc1OC` (stereo not drawn), the survival is 81% (inactive). The figure for `C#CCOc1ccc(C2C3=C(CCCC3=O)N(CCC(=O)O)C3=C2C(=O)CCC3)cc1` is 70% (inactive); for `CCc1nnc(SCc2nc(-c3ccc(OC)c(OC)c3)oc2C)c2cc3sc(C)cc3n12` it is 69% (inactive).

`Cc1ccc(-n2nc(CO)c(C(=O)NCc3cccs3)n2)cc1`: the survival is 92% (inactive). Then `CCOc1ccc(-c2nonc2NC(=O)c2ccc(C)cc2)cc1OCC`, with 100% (inactive); and `Cc1ccc(CNC(=O)CSc2ncc(S(=O)(=O)c3ccc(C)c(Cl)c3)c(=O)[nH]2)cc1`, with 77% (inactive). Then `CC(C)c1n[nH]c(=S)n1C`, with 84% (inactive). As to `COc1ccc(CCNC(=O)c2ccc3c(c2)CCN3S(=O)(=O)c2ccc(C)cc2)cc1`, the survival is 43% (active). Then `O=C(CCn1cnnn1)Nc1ccc(F)cc1`, with 72% (inactive); and `Fc1ccc(-c2nc(Nc3cccc(C(F)(F)F)c3)nc3c2COc2ccccc2-3)cc1`, with 54% (inactive).

In the case of `COc1ccccc1N1CCN(C(=O)C2CCN(S(=O)(=O)c3cn(C)cn3)CC2)CC1`, the survival is 46% (active). Turning to `O=C(Cn1ccn(-c2ccc(F)cc2)c(=O)c1=O)Nc1ccc(F)cc1`, the survival was 60% (inactive). On to `COc1ccc(NC(=O)c2cc3c(=O)n(Cc4cccs4)ccc3nc2C)cc1`, for which the survival is 75% (inactive). For `CCOC(=O)c1ccc(N2C(=O)c3n[nH]c(-c4cccs4)c3C2c2ccc(OC)cc2OC)cc1` (stereo not drawn), the survival is 76% (inactive). Then `CCc1ccccc1Nc1ncnc2c1nc1n2CCCC1`, with 94% (inactive); and `COc1ccc(C(=O)Nc2ccc3nc4c(c(Nc5ccccc5OC)c3c2)CCCC4)c(OC)c1`, with 48% (active); and `COC(=O)c1c(NC(=O)CCCOc2ccc(C)cc2)sc2c1C(C(=O)OC)CC2` (stereo not drawn), with 44% (inactive).
